Where “and” joins values, the source holds several entries; their conditions need not be identical. Identical values can stand only once. Results filed as inconclusive are left out. Calls of active or inactive are those of the source. Unless noted, calls come from the whole dose curve.
What was measured:
[1] = Nuclear factor erythroid 2-related factor 2/antioxidant responsive element (Nrf2/ARE) small molecule agonists: qHTS cell viability counter screen in human keratinocytes (AID 1919968; active = well fitted curve in the direction sought with a large enough effect in the repeat runs; an effect the other way counts as inactive or inconclusive; note: nearly all actives have a fitted effect of over 55% in size; note: potency is the fitted concentration of half-maximal effect)
Outline: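 HaCaT ARE reporter line, 1,500 cells/well; 5 h settle, 37 C/5% CO2; cpd in DMSO pinned; 23 h exposure; CellTiter-Fluor, 1 h; fluorescence.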

[2] = target: Gonadotropin-releasing hormone receptor (Homo sapiens) (UniProt P30968); test: Human gonadotropin-releasing hormone receptor (GnRHR) small molecule agonists, calcium flux assay in GnRHR-HEK293 cells (AID 1920063); note: nearly all actives have a fitted effect of over 35% in size
Chain of Gonadotropin-releasing hormone receptor (Homo sapiens) (P30968 whole entry, looked up): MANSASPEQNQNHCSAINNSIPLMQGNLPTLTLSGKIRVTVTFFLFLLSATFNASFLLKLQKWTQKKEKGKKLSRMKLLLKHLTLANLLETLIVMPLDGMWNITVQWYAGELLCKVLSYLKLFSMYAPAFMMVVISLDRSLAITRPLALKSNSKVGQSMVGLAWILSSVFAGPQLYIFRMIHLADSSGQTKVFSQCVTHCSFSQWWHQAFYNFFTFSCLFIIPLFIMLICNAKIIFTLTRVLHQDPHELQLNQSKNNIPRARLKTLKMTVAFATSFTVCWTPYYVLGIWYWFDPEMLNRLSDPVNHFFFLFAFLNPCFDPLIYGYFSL
Outline: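 GnRHR-HEK293, 1500 cells/well, 18 h 37 C/5% CO2; Ca dye 1 h 37 C; cpd pinned (DMSO), agonist mode; kinetic FL 480/540, 3 min, 1 s reads; 15 conc, n=3.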

[3] = target: KiSS-1 receptor (Homo sapiens) (UniProt Q969F8); test: Human kisspeptin (KISS1R) small molecule agonists, calcium flux assay in KISS1R-HEK293 cells (AID 1920064; active = well fitted curve in the direction sought with a large enough effect in the repeat runs; an effect the other way counts as inactive or inconclusive)
Chain of KiSS-1 receptor (Homo sapiens) (Q969F8 whole entry, looked up): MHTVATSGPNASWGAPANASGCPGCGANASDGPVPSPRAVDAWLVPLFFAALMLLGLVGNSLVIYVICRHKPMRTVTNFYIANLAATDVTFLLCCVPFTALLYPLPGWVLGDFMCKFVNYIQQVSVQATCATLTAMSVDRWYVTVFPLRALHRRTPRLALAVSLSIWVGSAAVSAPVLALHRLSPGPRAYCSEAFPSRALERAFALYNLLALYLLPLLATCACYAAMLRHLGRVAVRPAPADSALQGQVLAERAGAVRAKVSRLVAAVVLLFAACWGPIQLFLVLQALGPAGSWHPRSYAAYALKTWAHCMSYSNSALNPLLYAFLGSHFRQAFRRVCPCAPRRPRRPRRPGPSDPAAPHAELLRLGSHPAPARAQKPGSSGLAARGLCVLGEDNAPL
Outline: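 Stable human KISS1R HEK293 line; 18 h plating, 37 C/5% CO2; calcium dye 1 h 37 C; compound pin transfer; kinetic fluorescence Ex/Em 480/540, 3 min.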

[4] = G protein-coupled receptor (GPCR) small molecule agonists, calcium flux assay: HEK293 wild type cell line counter screen (AID 1920065)
Outline: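 Kinetic fluorescence at Ex/Em 480/540, recorded every second over 3 min, served as the read-out after compound addition. Each compound was tested at 15 concentrations in triplicate on cells pre-loaded with calcium dye for 1 h.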

[5] = p53 small molecule agonists, cell-based qHTS assay with human liver microsomes (AID 1963577);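 note: p53 response element beta-lactamase reporter cells with liver microsomes plus NADPH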
Outline: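 p53RE-bla cells; 5 h settle, 37 C/5% CO2; cpd + HLM 0.5 mg/mL + NADPH 0.5 mg/mL (final); 16 h 37 C; LiveBLAzer 2 h RT dark; fluorescence readout.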

[6] = p53 small molecule agonists, cell-based qHTS assay with human liver microsomes: qHTS cell viability counter screen (AID 1963579); note: nearly all actives have a fitted effect of over 45% in size
Outline: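 Luminescent CellTiter-Glo read-out, 30 min at room temperature, gauged cytotoxicity in p53RE-bla cells exposed 16 h at 37 C to DMSO-dissolved compounds with metabolic activation by human liver microsomes and NADPH, each 0.5 mg/mL final.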

[7] = p53 small molecule agonists, cell-based qHTS assay with rat liver microsomes: qHTS cell viability counter screen (AID 1963580); note: nearly all actives have a fitted effect of over 45% in size
Outline: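 Intracellular ATP, by CellTiter-Glo luminescence, defines viability. HCT-116 p53RE-bla cells, 4,000 per well, were compound-treated in the presence of rat liver microsomes and NADPH for 16 h at 37 C.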

[8] = p53 small molecule agonists, cell-based qHTS assay: qHTS cell viability counter screen (AID 1963581); note: nearly all actives have a fitted effect of over 45% in size
Outline: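 HCT-116 p53RE-bla cells, 4,000/well, plated 5 h before compound pin transfer; 16 h at 37 C; bla substrate 2 h RT; then CellTiter-Glo, 30 min RT, luminescence.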

[9] = p53 small molecule agonists, cell-based qHTS assay (AID 1963582; active = well fitted activation curve with a large enough effect in the signal ratio in the repeat runs, not every such curve was filed as active; the % refers to the signal ratio)
Outline: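 Reporter line: p53RE-bla. Pre-incubation 5 h, 37 C, 5% CO2; compound (DMSO, pin tool) 16 h, 37 C; B/G FRET substrate 2 h RT; fluorescence intensity read.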

[10] = cAMP Responsive Elements (CRE) small molecule agonists, cell-based qHTS assay (AID 1963590)
Outline: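 HEK 293T CRE-bla, 2,000 cells/well, 18 h preincubation 37 C/5% CO2; cpds (DMSO) pinned, 3 h; LiveBLAzer B/G FRET substrate, 2 h RT.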

[11] = cAMP Responsive Elements (CRE) small molecule antagonists, cell-based qHTS assay (AID 1963591; active = well fitted inhibition curve with a large enough effect in the signal ratio in the repeat runs, not every such curve was filed as active; the % refers to the signal ratio; note: potency is the fitted concentration of half-maximal effect)
Outline: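 Beta-lactamase reporter read by FRET substrate (LiveBLAzer B/G) after 2 h at room temperature. CRE-bla HEK293T cells had received compound plus 0.25 uM (final) NKH477 for 3 h at 37 °C.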

[12] = target: Beta-2 adrenergic receptor (Homo sapiens) (UniProt P07550); test: Adrenergic beta2 receptor (ADRB2) small molecule antagonists, cell-based qHTS assay (AID 1963592); note: series mostly up to about 92 µM; nearly all actives have a fitted effect of over 50% in size
Chain of Beta-2 adrenergic receptor (Homo sapiens) (P07550 whole entry, looked up): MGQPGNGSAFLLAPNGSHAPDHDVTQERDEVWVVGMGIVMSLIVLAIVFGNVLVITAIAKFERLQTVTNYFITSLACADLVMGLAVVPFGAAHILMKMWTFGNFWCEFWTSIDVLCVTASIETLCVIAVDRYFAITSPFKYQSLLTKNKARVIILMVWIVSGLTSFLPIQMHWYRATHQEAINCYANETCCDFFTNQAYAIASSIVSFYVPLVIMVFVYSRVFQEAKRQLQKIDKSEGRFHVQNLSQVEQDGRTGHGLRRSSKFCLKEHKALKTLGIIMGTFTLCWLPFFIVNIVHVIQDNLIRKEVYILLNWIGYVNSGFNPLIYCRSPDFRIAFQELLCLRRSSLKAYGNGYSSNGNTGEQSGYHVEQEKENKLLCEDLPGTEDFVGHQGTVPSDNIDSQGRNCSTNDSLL
Outline: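 Cells (CHO, stable ADRB2 overexpression) incubated 18-20hr at 37C; compounds added from DMSO; agonist mix (1nM isoproterenol, 100uM IBMX, 25uM Ro-20-1724) added; 0.5hr RT; d2-cAMP and anti-cAMP-cryptate added; 1hr RT; 665/615 nm read.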

[13] = target: D(2) dopamine receptor (Homo sapiens) (UniProt P14416); test: Dopamine D2 receptor (DRD2) small molecule agonists, cell-based qHTS assay (AID 1963594); note: nearly all actives have a fitted effect of over 35% in size
Chain of D(2) dopamine receptor (Homo sapiens) (P14416 whole entry, looked up): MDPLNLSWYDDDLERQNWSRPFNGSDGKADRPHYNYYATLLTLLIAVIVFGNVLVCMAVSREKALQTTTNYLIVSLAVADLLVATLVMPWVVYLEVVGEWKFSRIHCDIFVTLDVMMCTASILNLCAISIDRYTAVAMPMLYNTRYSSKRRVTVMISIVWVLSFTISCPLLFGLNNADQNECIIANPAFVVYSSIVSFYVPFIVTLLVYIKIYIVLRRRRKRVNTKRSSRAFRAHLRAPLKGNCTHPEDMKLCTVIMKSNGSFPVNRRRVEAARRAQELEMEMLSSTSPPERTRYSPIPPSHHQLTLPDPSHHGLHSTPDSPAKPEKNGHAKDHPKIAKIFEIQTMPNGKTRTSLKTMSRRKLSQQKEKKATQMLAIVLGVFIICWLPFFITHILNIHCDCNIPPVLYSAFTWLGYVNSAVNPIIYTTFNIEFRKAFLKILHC
Outline: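 cAMP accumulation in DRD2-HEK293 cells measured by HTRF after 1 h detection; compounds added 10 min before NKH477 (200nM […]) forskolin-analogue stimulation, 30 min at room temperature, with Ro20-1724 present at 0.1 mM final.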

[14] = target: 5-hydroxytryptamine receptor 2A (Homo sapiens) (UniProt P28223); test: 5-hydroxytryptamine receptor 2A (HTR2A) small molecule antagonists, cell-based qHTS assay (AID 1963586); note: nearly all actives have a fitted effect of over 45% in size; note: potency is the fitted concentration of half-maximal effect
Chain of 5-hydroxytryptamine receptor 2A (Homo sapiens) (P28223 whole entry, looked up): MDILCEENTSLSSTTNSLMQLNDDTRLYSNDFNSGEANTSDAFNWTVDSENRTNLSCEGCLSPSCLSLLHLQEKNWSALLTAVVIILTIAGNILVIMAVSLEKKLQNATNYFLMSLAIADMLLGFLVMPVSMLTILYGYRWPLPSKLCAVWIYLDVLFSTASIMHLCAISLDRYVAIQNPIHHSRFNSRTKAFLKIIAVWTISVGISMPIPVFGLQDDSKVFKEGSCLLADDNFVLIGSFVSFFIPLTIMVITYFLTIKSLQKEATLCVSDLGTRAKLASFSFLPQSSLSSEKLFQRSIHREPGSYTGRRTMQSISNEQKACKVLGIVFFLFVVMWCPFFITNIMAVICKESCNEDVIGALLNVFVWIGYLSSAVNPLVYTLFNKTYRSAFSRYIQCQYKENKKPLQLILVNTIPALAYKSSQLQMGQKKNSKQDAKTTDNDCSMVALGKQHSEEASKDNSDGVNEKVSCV
Outline: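 Antagonist-mode intracellular calcium assay: DOI (4 nM) added after 5 min compound pre-incubation at room temperature to dye-loaded HTR2A-CHO cells. Fluorescence followed for 3 min, sampled every second.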

[15] = target: 5-hydroxytryptamine receptor 2A (Homo sapiens) (UniProt P28223); test: 5-hydroxytryptamine receptor 2A (HTR2A) small molecule agonists, cell-based qHTS assay (AID 1963587); note: nearly all actives have a fitted effect of over 30% in size
Outline: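 Kinetic calcium-flux fluorescence (2 min, 1 sec intervals) after compound addition in agonist mode. HTR2A-CHO cells were cultured 18 h, then dye-loaded 1 h at 37 C.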

[16] = target: Muscarinic acetylcholine receptor M1 (Homo sapiens) (UniProt P11229); test: Cholinergic receptor muscarinic 1 (CHRM1) small molecule antagonists, cell-based qHTS assay (AID 1963588); note: nearly all actives have a fitted effect of over 40% in size; note: potency is the fitted concentration of half-maximal effect
Chain of Muscarinic acetylcholine receptor M1 (Homo sapiens) (P11229 whole entry, looked up): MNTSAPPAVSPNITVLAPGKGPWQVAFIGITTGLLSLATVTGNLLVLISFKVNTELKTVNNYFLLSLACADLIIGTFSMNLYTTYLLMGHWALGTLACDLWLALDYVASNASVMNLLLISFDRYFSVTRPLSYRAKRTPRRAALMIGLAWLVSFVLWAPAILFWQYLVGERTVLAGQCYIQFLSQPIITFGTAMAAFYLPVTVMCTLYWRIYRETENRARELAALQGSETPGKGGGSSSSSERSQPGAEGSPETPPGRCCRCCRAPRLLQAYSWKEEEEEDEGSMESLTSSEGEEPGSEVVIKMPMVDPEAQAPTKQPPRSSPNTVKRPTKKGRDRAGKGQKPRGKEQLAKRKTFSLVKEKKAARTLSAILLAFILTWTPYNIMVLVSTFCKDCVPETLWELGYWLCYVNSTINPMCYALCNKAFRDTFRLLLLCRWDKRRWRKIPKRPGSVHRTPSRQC
Outline: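 CHRM1-CHO calcium-flux assay, antagonist mode. Cells were seeded 18 h, dye-loaded 1 h at 37 C and given compound for 5 min at RT, then acetylcholine was added at 50nM. FDSS fluorescence was read 3 min; 15 concentrations, three runs.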

[17] = target: Muscarinic acetylcholine receptor M1 (Homo sapiens) (UniProt P11229); test: Cholinergic receptor muscarinic 1 (CHRM1) small molecule agonists, cell-based qHTS assay (AID 1963589); note: nearly all actives have a fitted effect of over 35% in size
Outline: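 Human M1 in stable CHO line; 18 h plating, 1 h dye load 37 C; cpd added (agonist mode); Ca2+ fluorescence kinetic read, 1 s intervals; 15 conc, 3 runs.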

[18] = target: D(2) dopamine receptor (Homo sapiens) (UniProt P14416); test: Dopamine D2 receptor (DRD2) small molecule antagonists, cell-based qHTS assay (AID 1963595; active = well fitted inhibition curve with a large enough effect in the signal ratio in the repeat runs, with a control signal flat; the % refers to the signal ratio)
Outline: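 In this cell-based antagonist screen, compounds act for 10 min at room temperature before a 30 min challenge with 12 nM quinpirole and 200 nM NKH477. cAMP is quantified by HTRF competition in DRD2-HEK293 cells containing 0.1 mM Ro20-1724.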

[19] = p53 small molecule agonists, cell-based qHTS assay with rat liver microsomes (AID 1963578)
Outline: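 Rat liver microsome activation: microsomes 0.5 mg/mL, NADPH 0.5 mg/mL final; p53RE-bla cells, 16 h 37 C; LiveBLAzer readout, 2 h RT dark.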

[20] = target: Beta-2 adrenergic receptor (Homo sapiens) (UniProt P07550); test: Adrenergic beta2 receptor (ADRB2) small molecule agonists, cell-based qHTS assay (AID 1963593);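 note: CHO cells stably overexpressing human ADRB2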
Outline: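 CHO cells stably over-expressing ADRB2 were plated overnight at 37C, then dosed with compounds plus a stimulation mix containing 100uM IBMX and 25uM Ro-20-1724 for 0.5hr at room temperature. cAMP was measured by HTRF competition, 1hr.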

Measured: Potency

ClC(Cl)(Cl)Cl
not listed: [14] | [15] | [16] | [17] | [18] | [19] | [20]
inactive: all other assays above

CCCC(C)C1(CC)C(=O)N=C(S)NC1=O (configuration not stated)
not listed: [5] | [9] | [13] | [19] | [20]
inactive: all other assays above

CCOCCOC(C)=O
inactive: [1] | [2] | [3] | [4] | [19] | [9] | [15] | [17] | [10] | [13]
active: [11] 12.8 µM

CCC(=O)c1ccc(Cl)cc1
not listed: [5] | [9] | [13] | [19] | [20]
inactive: all other assays above

CCOP(=O)(OCC)Oc1cc(C)nc(C(C)C)n1
not listed: [5] | [15] | [19]
inactive: all other assays above

CC(=O)O.CC(=O)O.CC(=O)O.CC(=O)O.CC(=O)O.CC(=O)O.CC(=O)O.O.O.[Cr].[Cr].[Cr]
not listed: [5] | [9] | [19]
inactive: all other assays above

O=[N+]([O-])c1cccc(CCl)c1
not listed: [5] | [9] | [19] | [20]
inactive: all other assays above

COP(=O)(OC)SCn1c(=O)oc2cc(Cl)cnc21
not listed: [6] | [8] | [9] | [10] | [11] | [15] | [17] | [19]
inactive: all other assays above

Oc1c(I)cc(I)cc1I
active: [1] 30.6 µM | [14] 42.1 µM
inactive: [2] | [3] | [4] | [5] | [6] | [17] | [11] | [13] | [18]

CCOP(=S)(OCC)SCCl
not listed: [5] | [14] | [19]
inactive: all other assays above

O=[N+]([O-])c1ccc(Nc2ccccc2)cc1
active: [1] 61.6 µM | [14] 16.9 µM and 16.8 µM
inactive: [2] | [3] | [5] | [6] | [7] | [15] | [16] | [17] | [12] | [13]

CC(=O)[O-].CC(=O)[O-].O.O.[Zn+2]
not listed: [5] | [9] | [17] | [19] | [20]
inactive: all other assays above

C#CCC1=C(C)C(OC(=O)C2C(C=C(C)C)C2(C)C)CC1=O (configuration not stated)
active: [16] 11.8 µM
inactive: [1] | [2] | [3] | [4] | [7] | [8] | [14] | [17] | [12] | [13]

C=CC(=O)OCC(C)O (configuration not stated)
not listed: [5] | [9] | [10] | [19] | [20]
inactive: all other assays above

— PubChem BioAssay (Tox21)
